PubChem BioAssay AID2796 (The Scripps Research Institute Molecular Screening Center, 2010)
In all, about 320,000 compounds went through this assay and about 8,000 (2.5%) were called active. The sample holds actives, similar compounds and a random draw of the others, so the mix is not that of the screen. Unmarked numbers belong to inactive results. Cut-off read from the data, not from the text of the source: active = activation above about 47%; inactive = the rest.

These molecules were tested against Aryl hydrocarbon receptor (Homo sapiens) (UniProt P35869) (assay: AHR activators, primary screen, cell-based, luminescence, luciferase reporter, human (AID 2796;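 note: 0% = vehicle wells and 100% = reference agonist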)). Settings: AHR-responsive luciferase reporter cells, at 5 µM, stronger effect = higher value.
Aryl hydrocarbon receptor (Homo sapiens), sequence (P35869 whole entry, looked up): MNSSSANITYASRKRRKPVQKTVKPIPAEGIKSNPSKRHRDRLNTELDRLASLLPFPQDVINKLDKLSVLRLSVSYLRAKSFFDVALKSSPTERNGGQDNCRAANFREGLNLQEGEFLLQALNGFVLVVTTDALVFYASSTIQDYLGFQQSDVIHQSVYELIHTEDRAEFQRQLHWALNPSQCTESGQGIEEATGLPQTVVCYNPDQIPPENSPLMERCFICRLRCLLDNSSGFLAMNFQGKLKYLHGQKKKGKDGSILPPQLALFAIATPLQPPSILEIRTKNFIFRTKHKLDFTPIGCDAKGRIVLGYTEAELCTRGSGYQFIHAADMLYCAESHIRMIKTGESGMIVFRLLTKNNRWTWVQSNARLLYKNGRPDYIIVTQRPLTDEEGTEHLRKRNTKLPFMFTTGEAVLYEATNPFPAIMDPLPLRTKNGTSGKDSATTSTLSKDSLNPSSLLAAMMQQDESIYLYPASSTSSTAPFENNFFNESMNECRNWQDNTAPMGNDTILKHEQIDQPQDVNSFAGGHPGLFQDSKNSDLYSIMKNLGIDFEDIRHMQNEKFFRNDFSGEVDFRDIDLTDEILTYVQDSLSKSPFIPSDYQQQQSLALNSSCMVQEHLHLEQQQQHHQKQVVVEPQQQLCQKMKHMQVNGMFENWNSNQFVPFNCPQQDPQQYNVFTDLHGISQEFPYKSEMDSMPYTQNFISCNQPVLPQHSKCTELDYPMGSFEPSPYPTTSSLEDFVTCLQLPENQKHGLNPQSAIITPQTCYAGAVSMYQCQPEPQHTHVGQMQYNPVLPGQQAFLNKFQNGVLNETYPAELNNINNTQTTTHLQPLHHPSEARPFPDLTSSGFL

Compound | activation
COc1cc([N+](=O)[O-])ccc1NC(=O)CN1CCCC1 | 4.3%
O=C(Nc1cccc2cccnc12)c1cccc(N2C(=O)CCC2=O)c1 | -2.04%
CN(Cc1ccccc1)C(=O)C(=O)c1cn(CC(=O)N2CCCC2)c2ccccc12 | 0.47%
COc1ccc(OC)c(-c2csc(NC(=O)C3=NNC(=O)CC3)n2)c1 | 12.8%
COc1ccc(CNC(=O)COC(=O)C(CCSC)N2C(=O)c3ccccc3C2=O)cc1 (stereo not given) | -0.44%
Cc1cc(=O)oc2c3c(cc(OCC(=O)NCc4ccccn4)c12)OC(C)(C)CC3 | 4.58%
CCOc1ccc(OCc2cccc(C(=O)N(CC)CC)c2)cc1 | -5.06%
CCN1/C(=C\c2ccc3ccccc3[n+]2CC)Sc2cc(C)ccc21 | -7.56%
Brc1ccc(C2=CC(c3ccco3)n3ncnc3N2)cc1 (stereo not given) | 95.6% (active)
COc1ccc2sc(-c3ccc(N(C)C)cc3)c(C#CCO)c2c1 | 64.8% (active)
Cc1nn(C)cc1C(=O)NNC(=S)Nc1ccc(Cl)cc1 | 29.1%
CC(Oc1cccc(NC(=O)c2cccs2)c1)C(=O)c1ccccc1 (stereo not given) | 5.22%
COc1ccc2c(c1)c(C(=O)N/N=C/c1cccs1)c(C)n2C | 72.6% (active)
COc1cc(CNCc2ccc3c(c2)OCO3)c([N+](=O)[O-])cc1OC | 111% (active)
Nc1cccc(CCc2nc3ccccc3[nH]2)c1 | 6.68%
CCOc1cc(/C=N/O)ccc1OCc1ccccc1F | 50.4% (active)
O=C(NCc1ccncc1)c1ccc(NS(=O)(=O)c2cccc([N+](=O)[O-])c2)cc1 | -0.44%
Cc1cccc[n+]1CC(=O)c1ccccc1 | 1.77%
COc1ccc(CN2CCCC(C(=O)N3CCCCC3)C2)cc1 (stereo not given) | -0.87%
Nc1ccc(-c2nnc(-c3ccccc3)o2)cc1 | 3.02%
Cc1noc(C)c1NC(=O)Nc1ccc2c(c1)C(=O)N([C@H](C)CO)C[C@H](C)[C@@H](CN(C)C(=O)Nc1ccc(C(F)(F)F)cc1)O2 | 3.05%
O=S1(=O)CC(NCc2ccccc2)C(Nc2ccc(Cl)cc2)C1 (stereo not given) | 0.94%
C=CCNC(=O)c1ccc2c3n(nc2c1)-c1ccc(C)cc1CO3 | -9.75%
COc1ccc(N(Cc2ccc(N(C)C)cc2)C(=O)c2ccc(S(C)(=O)=O)cc2)cc1 | -2.92%

Compound | activation
O=C(CCc1ccc(S(=O)(=O)N2CCOCC2)cc1)OCC(=O)c1ccc(Br)cc1 | 2.27%
c1ccc2c(C[n+]3csc4ccccc43)cccc2c1 | 12.7%
Cc1cccc(C(C)C)c1NC(=O)COC(=O)C1CC(=O)N(Cc2ccccc2)C1 (stereo not given) | 3.03%
CC(Nc1nc(C(F)(F)F)nc2ccccc12)c1cccs1 (stereo not given) | 0.19%
COc1ccc2c(Cl)c(C(=O)NCc3ccco3)sc2c1 | -3%
CCCc1c(C(=O)O)cnn1-c1ccc(Cl)cc1 | -2.51%
O=C(CN1C(=O)NC2(CCOc3ccccc32)C1=O)NCc1ccc(F)cc1 (stereo not given) | 0.77%
c1ccc2c(CNn3cnnc3)cccc2c1 | 0.98%
CC1=NN(C(N)=S)C(=O)C1N=Nc1cc(Cl)ccc1Cl (stereo not given) | 11.5%
Cc1csc(NC(=S)Nc2cccc(Cl)c2)n1 | 81.2% (active)
Cc1cc(=O)n2[nH]c(-c3cccc(Cl)c3)cc2n1 | 50.5% (active)
CCCCNC(=O)C1(c2ccc(OC)cc2)CCOCC1 | 0.03%
O=C(N/N=C/c1c[nH]c2ccccc12)c1cc2ccccc2o1 | 99% (active)
CCN(CC)CCN(C(=O)c1cc(Cl)sc1Cl)c1nc2cc3c(cc2s1)OCO3 | 72.1% (active)
O=C(CCC(=O)c1cccs1)Nc1nc2ccccc2s1 | 38%
CC(C)CNC(=S)NNC(=O)c1nn(C)cc1Cl | -3.07%
NC(=O)c1ccccc1N=Cc1ccc2ccccc2c1 | 87.6% (active)
NC(=O)CSc1c[nH]c2ccccc12 | 20.9%
CCCCN(CC(=O)NC(C)(C)C)C(=O)C(=O)Nc1ccc2c(c1)OCCO2 | 7.49%
O=C(Nc1ccc2c(c1)CCC2)c1ccc(Br)s1 | 12%
CCC1CCCCN1CCNC(=O)c1[nH]c(C)c(C(C)=O)c1C (stereo not given) | 1.61%
O=C1NC[C@@H](Cc2ccc(O)cc2)N(CCc2cccc(F)c2)C1=O | -0.45%
CC(=O)N1c2ccc(S(=O)(=O)N3CCCC(C(=O)Nc4ccc(C)cc4C)C3)cc2CC1C (stereo not given) | 0.6%
CCN(c1ccccc1)S(=O)(=O)c1ccc(C(=O)Nc2nccs2)cc1 | 3.71%

Compound | activation
COc1ccc(CCOC2OC(CO)C(OC(=O)/C=C/c3ccc(O)c(OC)c3)C(O[C@H]3O[C@@H](C)[C@H](O)[C@@H](O)[C@H]3O)C2O)cc1O (stereo not given in full) | 1.88%
COc1cc(C2OC(c3cc(OC)c(OC)c(OC)c3)C(C)C2C)cc(OC)c1OC (stereo not given) | 3.59%
Cc1nn(-c2ccccc2)nc1C(=O)OCC(=O)N1CCCCC1C (stereo not given) | 4.35%
CC(=O)c1cc(NC(=O)c2ccccc2)c(=O)oc1/C=C/N(C)C | 60.3% (active)
Fc1ccccc1OCCSc1nc2ccccc2o1 | -9.22%
Cc1cc(F)ccc1S(=O)(=O)Nc1ccc(C(=O)N(C)Cc2ccco2)cc1 | -1.13%
COc1cnc(SCc2ccc(Cl)c(Cl)c2)nc1Cl | -1.43%
CCN(CC)C(=O)COc1coc(CN2CCN(Cc3ccccc3)CC2)cc1=O | -1.36%
O=C(Nc1nnc(C2CC2)s1)c1ccccn1 | -1.71%
CCN(CC)CCNC(=O)CCCCCn1c(=O)[nH]c2cc(C(=O)OC)ccc2c1=O | 1.58%
O=C1OC[C@@H]2CCCN2C(=O)[C@H](CC(=O)N(CCO)Cc2ccccc2)C/C=C\CC[C@@H]1Cc1ccc(F)cc1 | -2.45%
CCN(CC)P(=O)(C(NC(=O)OC)C(F)(F)C(F)(F)C(F)(F)C(F)F)N(CC)CC (stereo not given) | -0.37%
COc1ccc(-n2c(=S)[nH]c3sc4c(c3c2=O)CCc2ccccc2-4)cc1 | 8.98%
NS(=O)(=O)c1ccc(-c2ccc(/C=C3\SC(=O)NC3=O)o2)cc1 | 125% (active)
O=C(Cc1ccccc1)NNC(=O)C1CCN(c2ncccn2)CC1 | 0.76%
O=C(Nc1ccccc1)c1ccc2c(c1)OCCCO2 | -1.81%
CCc1ccc(NC(=O)c2ccc(Cn3cc([N+](=O)[O-])cn3)cc2)cc1 | 3.58%
COc1ccc(-c2cc(C(=O)NCCCN3CCCC3=O)c3ccccc3n2)cc1OC | 11.6%
CCCn1c(=N)n(CC(=O)c2ccc(Cl)c(Cl)c2)c2ccccc21 | 66.2% (active)
COc1cc(NC(=O)c2cc([N+](=O)[O-])ccc2Br)ccc1NC(=O)c1ccco1 | -4.72%
O=C(c1c(F)cccc1F)N1CCN(c2ncc(Br)cn2)CC1 | 1.98%
CCOc1ccc(S(=O)(=O)Nc2cccc(C(=O)NCC3(N4CCCCC4)CCCCC3)c2)cc1 | -2.77%
COc1ccc(C)cc1NC(=O)c1ccc(-c2ccc(C(C)=O)cc2)o1 | 40.5%
C=CCN(C(=O)c1cc(C)cc(C)c1)C1(C(=O)Nc2ccccc2)CCN(C(C)C)CC1 | 5.4%

Compound | activation
O=S(=O)(Nc1ncccn1)c1ccc(NS(=O)(=O)c2cccc(Cl)c2Cl)cc1 | 0.76%
COc1c(O)cc2oc(-c3ccc(O)c(O)c3)cc(=O)c2c1O | -2.83%
Oc1c(Cl)cc(Cl)c(Cl)c1Cc1c(O)c(Cl)cc(Cl)c1Cl | 0.28%
Cc1cc(C)nc(Nc2n[nH]c(-c3ccccc3N)n2)n1 | 67% (active)
Cc1nc(-c2ccccc2)sc1C(=O)/C=C/N(C)C | 3.46%
Cc1nnc(NCCO)c2ccccc12 | -2.09%
O=C(CCNS(=O)(=O)c1ccc(Br)cc1)NCC1CCCO1 (stereo not given) | 0.8%
O=C(c1ccc(-c2ccccc2)cc1)C1CCCN(C(=O)c2cncs2)C1 (stereo not given) | 37.6%
Cc1nn(-c2ccccc2)c(=O)c2noc(C)c12 | -0.28%
COc1ccccc1NC(=O)c1cc(Cl)nc2ccccc12 | 48.5% (active)
Nc1c(N(CCO)C(=O)C2CCCCC2)c(=O)[nH]c(=O)n1Cc1ccccc1 | 0.25%
NS(=O)(=O)c1cccc(NC(=O)CN2CCCc3ccccc32)c1 | 3.96%
COC(=O)c1ccccc1NC(=O)CSc1nnnn1C | 3.56%
O=C(NC(=S)N1CCc2ccccc21)c1ccco1 | 8.66%
Cc1cccc2cc(CN(Cc3nnnn3Cc3ccccc3)C3CCCC3)c(=O)[nH]c12 | 12.9%
Cc1nc(-c2ccc(Cl)cc2)sc1C(=O)CBr | 54.9% (active)
Cc1noc(C)c1S(=O)(=O)N(C)C[C@H]1Oc2c(NC(=O)Nc3ccc4c(c3)OCO4)cccc2C(=O)N([C@H](C)CO)C[C@@H]1C | 0.19%
CCN(CC(=O)Nc1ccc(OC)cc1)C(=O)CSCc1ccc(C)cc1 | 0.1%
Fc1ccc(NC(=S)N2CCc3[nH]c4ccccc4c3C2)cc1 | 5.41%
CC(C)CCN1CCN(Cc2ccc(C(F)(F)F)cc2)CC1CCO (stereo not given) | 1.42%
CC(=O)Oc1ccc(C(=O)Nc2nccs2)cc1 | 1.87%
Cc1c(C(=O)Nc2ccccn2)oc2ccc(Br)cc12 | 49.7% (active)
CC(C)n1cnc2c(Nc3cccc(Cl)c3)nc(N(CCO)CCCO)nc21 | 95.2% (active)
